The campaign covered roughly 5,500 compounds. About 2,000 (36%) were called active. Not shown: some 18% with an inconclusive outcome. This is one part of the list. Unmarked numbers belong to inactive results. Cut-off read from the data, not from the text of the source: active = normalized growth mostly below about 0.91 (no sharp cut-off); inconclusive = no clear call, values can overlap the other calls; inactive = mostly above about 0.92.
Test: chemical genetic growth profiling, strain panel (AID 1159580);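 note: tested at 20 µM; growth read once vehicle control cultures reached saturation at 30 °C; 1 = growth at the plate median or of vehicle wells; lower values mean less growth of the strain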
Settings: growth OD

C[C@H](CCC(=O)O)[C@H]1CCC2C3C(CC[C@@]21C)[C@@]1(C)CC[C@@H](O)C[C@H]1C[C@@H]3O (stereo partly specified)
normalized growth (S. cerevisiae deletion strains, locus YKL009W, strain mrt4, active compounds read low): 0.807 (active) | normalized growth (S. cerevisiae deletion strains, locus YKL068W, active compounds read low): 0.989 | normalized growth (S. cerevisiae deletion strains, locus YKL085W, strain MDH1 (second series), active compounds read low): 0.953 | normalized growth (S. cerevisiae deletion strains, locus YKL085W, strain MDH1, active compounds read low): 0.953 | normalized growth (S. cerevisiae deletion strains, locus YKL160W, strain elf1, active compounds read low): 0.977 | normalized growth (S. cerevisiae deletion strains, locus YKL190W, strain CNB1, active compounds read low): 0.99 | normalized growth (S. cerevisiae deletion strains, locus YKR001C, strain vps1, active compounds read low): 0.963 | normalized growth (S. cerevisiae deletion strains, locus YKR026C, strain gcn3, active compounds read low): 0.997 | normalized growth (S. cerevisiae deletion strains, locus YKR091W, strain srl3, active compounds read low): 0.99 | normalized growth (S. cerevisiae deletion strains, locus YLL001W, strain dnm1, active compounds read low): 0.953 | normalized growth (S. cerevisiae deletion strains, locus YLL026W, active compounds read low): 0.987 | normalized growth (S. cerevisiae deletion strains, locus YLL041C, strain sdh2, active compounds read low): 1 | normalized growth (S. cerevisiae deletion strains, locus YLR027C, strain aat2, active compounds read low): 0.983 | normalized growth (S. cerevisiae deletion strains, locus YLR039C, strain RIC1, active compounds read low): 0.828 | normalized growth (S. cerevisiae deletion strains, locus YLR058C, strain SHM2, active compounds read low): 0.984 | normalized growth (S. cerevisiae deletion strains, locus YLR102C, strain apc9, active compounds read low): 0.972 | normalized growth (S. cerevisiae deletion strains, locus YLR113W, strain HOG1, active compounds read low): 0.937 | normalized growth (S. cerevisiae deletion strains, locus YLR221C, strain rsa3, active compounds read low): 1.05 | normalized growth (S. cerevisiae deletion strains, locus YLR258W, strain gsy2, active compounds read low): 1.02 | normalized growth (S. cerevisiae deletion strains, locus YLR262C, strain YPT6 (second series), active compounds read low): 0.795 (active) | normalized growth (S. cerevisiae deletion strains, locus YLR262C, strain YPT6, active compounds read low): 0.776 | normalized growth (S. cerevisiae deletion strains, locus YLR268W, strain sec22, active compounds read low): 0.929 | normalized growth (S. cerevisiae deletion strains, locus YLR320W, strain mms22, active compounds read low): 1.03 | normalized growth (S. cerevisiae deletion strains, locus YLR330W, strain CHS5, active compounds read low): 0.996 | normalized growth (S. cerevisiae deletion strains, locus YLR342W, strain FKS1 (second series), active compounds read low): 0.965 | normalized growth (S. cerevisiae deletion strains, locus YLR342W, strain FKS1, active compounds read low): 0.946 | normalized growth (S. cerevisiae deletion strains, locus YLR357W, strain rsc2, active compounds read low): 1.06 | normalized growth (S. cerevisiae deletion strains, locus YLR370C, strain arc18, active compounds read low): 0.964 | normalized growth (S. cerevisiae deletion strains, locus YLR371W, strain rom2, active compounds read low): 0.987 | normalized growth (S. cerevisiae deletion strains, locus YLR384C, strain iki3, active compounds read low): 0.967 | normalized growth (S. cerevisiae deletion strains, locus YLR418C, strain cdc73, active compounds read low): 0.965 | normalized growth (S. cerevisiae deletion strains, locus YML016C, strain PPZ1, active compounds read low): 0.978 | normalized growth (S. cerevisiae deletion strains, locus YML032C, strain rad52, active compounds read low): 0.95 | normalized growth (S. cerevisiae deletion strains, locus YML120C, strain ndi1, active compounds read low): 0.962 | normalized growth (S. cerevisiae deletion strains, locus YML124C, strain tub3, active compounds read low): 0.986 | normalized growth (S. cerevisiae deletion strains, locus YMR058W, strain fet3, active compounds read low): 0.997 | normalized growth (S. cerevisiae deletion strains, locus YMR078C, strain ctf18, active compounds read low): 0.972 | normalized growth (S. cerevisiae deletion strains, locus YMR125W, strain sto1, active compounds read low): 1.03 | normalized growth (S. cerevisiae deletion strains, locus YMR129W, active compounds read low): 0.988 | normalized growth (S. cerevisiae deletion strains, locus YMR205C, strain PFK2, active compounds read low): 0.985 | normalized growth (S. cerevisiae deletion strains, locus YMR223W, strain ubp8, active compounds read low): 1 | normalized growth (S. cerevisiae deletion strains, locus YMR231W, strain pep5, active compounds read low): 0.959 | normalized growth (S. cerevisiae deletion strains, locus YMR263W, strain SAP30, active compounds read low): 1 | normalized growth (S. cerevisiae deletion strains, locus YMR307W, strain GAS1, active compounds read low): 0.88 | normalized growth (S. cerevisiae deletion strains, locus YNL067W, strain RPL9B, active compounds read low): 0.972 | normalized growth (S. cerevisiae deletion strains, locus YNL071W, strain lat1, active compounds read low): 1.01 | normalized growth (S. cerevisiae deletion strains, locus YNL128W, strain TEP1, active compounds read low): 0.99 | normalized growth (S. cerevisiae deletion strains, locus YNL153C, strain GIM3, active compounds read low): 1 | normalized growth (S. cerevisiae deletion strains, locus YNL183C, strain NPR1, active compounds read low): 0.921 | normalized growth (S. cerevisiae deletion strains, locus YNL209W, strain ssb2, active compounds read low): 1.01 | normalized growth (S. cerevisiae deletion strains, locus YNL233W, strain BNI4, active compounds read low): 1.02 | normalized growth (S. cerevisiae deletion strains, locus YNL248C, strain rpa49, active compounds read low): 1.02 | normalized growth (S. cerevisiae deletion strains, locus YNL250W, strain rad50, active compounds read low): 0.978 | normalized growth (S. cerevisiae deletion strains, locus YNL271C, strain bni1, active compounds read low): 0.956 | normalized growth (S. cerevisiae deletion strains, locus YNL298W, strain CLA4, active compounds read low): 0.937 | normalized growth (S. cerevisiae deletion strains, locus YNL307C, strain MCK1, active compounds read low): 0.979 | normalized growth (S. cerevisiae deletion strains, locus YNL322C, strain KRE1 (second series), active compounds read low): 0.981 | normalized growth (S. cerevisiae deletion strains, locus YNL322C, strain KRE1, active compounds read low): 0.993 | normalized growth (S. cerevisiae deletion strains, locus YNR049C, strain mso1, active compounds read low): 0.993 | normalized growth (S. cerevisiae deletion strains, locus YNR052C, strain pop2, active compounds read low): 0.971 | normalized growth (S. cerevisiae deletion strains, locus YOL006C, strain TOP1, active compounds read low): 0.931 | normalized growth (S. cerevisiae deletion strains, locus YOL012C, strain htz1): 0.86 | normalized growth (S. cerevisiae deletion strains, locus YOL147C, strain pex11, active compounds read low): 0.983 | normalized growth (S. cerevisiae deletion strains, locus YOR001W, strain rrp6, active compounds read low): 0.947 | normalized growth (S. cerevisiae deletion strains, locus YOR061W, strain CKA2, active compounds read low): 0.977 | normalized growth (S. cerevisiae deletion strains, locus YOR069W, strain VPS5, active compounds read low): 0.989 | normalized growth (S. cerevisiae deletion strains, locus YOR070C, strain gyp1, active compounds read low): 1 | normalized growth (S. cerevisiae deletion strains, locus YOR080W, strain dia2, active compounds read low): 0.972 | normalized growth (S. cerevisiae deletion strains, locus YOR083W, strain WHI5, active compounds read low): 0.969 | normalized growth (S. cerevisiae deletion strains, locus YOR106W, strain vam3, active compounds read low): 0.951 | normalized growth (S. cerevisiae deletion strains, locus YOR136W, strain idh2, active compounds read low): 1 | normalized growth (S. cerevisiae deletion strains, locus YOR144C, strain elg1, active compounds read low): 0.984 | normalized growth (S. cerevisiae deletion strains, locus YOR184W, strain ser1, active compounds read low): 0.921 | normalized growth (S. cerevisiae deletion strains, locus YOR231W, strain MKK1, active compounds read low): 0.952 | normalized growth (S. cerevisiae deletion strains, locus YOR265W, strain rbl2, active compounds read low): 0.99 | normalized growth (S. cerevisiae deletion strains, locus YOR270C, strain vph1, active compounds read low): 0.945 | normalized growth (S. cerevisiae deletion strains, locus YOR290C, strain snf2, active compounds read low): 1.03 | normalized growth (S. cerevisiae deletion strains, locus YOR316C, strain cot1, active compounds read low): 0.982 | normalized growth (S. cerevisiae deletion strains, locus YPL051W, strain arl3, active compounds read low): 1 | normalized growth (S. cerevisiae deletion strains, locus YPL055C, strain LGE1, active compounds read low): 1.01 | normalized growth (S. cerevisiae deletion strains, locus YPL078C, strain atp4, active compounds read low): 0.931 | normalized growth (S. cerevisiae deletion strains, locus YPL106C, strain sse1, active compounds read low): 0.993 | normalized growth (S. cerevisiae deletion strains, locus YPL240C, strain hsp82, active compounds read low): 1.01 | normalized growth (S. cerevisiae deletion strains, locus YPL241C, strain CIN2, active compounds read low): 0.993 | normalized growth (S. cerevisiae deletion strains, locus YPL256C, strain CLN2, active compounds read low): 0.936 | normalized growth (S. cerevisiae deletion strains, locus YPR119W, strain clb2, active compounds read low): 0.977 | normalized growth (S. cerevisiae deletion strains, locus YPR141C, strain kar3, active compounds read low): 0.97 | normalized growth (S. cerevisiae deletion strains, locus YPR163C, strain tif3, active compounds read low): 0.981 | normalized growth (S. cerevisiae deletion strains, locus YPR167C, strain met16, active compounds read low): 0.987 | normalized growth (S. cerevisiae deletion strains, strain wtn01, active compounds read low): 0.971 | normalized growth (S. cerevisiae strains, strain wild type, active compounds read low): 0.994
